Gal4-VP16 FLuc = counter-screen for ROR gamma inhibitors: Gal4-VP16 reporter; AID 2546; hit rate 3.5% among 310,000; Potency, µM (doses to about 53.6 µM), inactives show at the top dose activity, negative = inhibition, usual class: inhibitors; Drosophila S2 Gal4-VP16 UAS-luciferase, luminescence, 20 h;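 note: Gal4-VP16 expression switched on by copper sulfate through the metallothionein promoter; potency is the fitted concentration of half-maximal effect; nearly all actives have a fitted effect of over 50% in size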
RORg inh = inhibitors of mouse ROR gamma transcriptional activity. P51450. Drosophila S2 Gal4-RORgamma UAS-luciferase reporter, 20 h. Potency, µM (top dose mostly 53.6 µM), without a hit: at the top dose activity change, negative = inhibition, hits mostly inhibitors. hit rate 5.4% among 310,000. AID 2551; note: potency is the fitted concentration of half-maximal effect; nearly all actives have a fitted effect of over 60% in size
Target sequence (P51450 whole entry, looked up, the tested form may be a part): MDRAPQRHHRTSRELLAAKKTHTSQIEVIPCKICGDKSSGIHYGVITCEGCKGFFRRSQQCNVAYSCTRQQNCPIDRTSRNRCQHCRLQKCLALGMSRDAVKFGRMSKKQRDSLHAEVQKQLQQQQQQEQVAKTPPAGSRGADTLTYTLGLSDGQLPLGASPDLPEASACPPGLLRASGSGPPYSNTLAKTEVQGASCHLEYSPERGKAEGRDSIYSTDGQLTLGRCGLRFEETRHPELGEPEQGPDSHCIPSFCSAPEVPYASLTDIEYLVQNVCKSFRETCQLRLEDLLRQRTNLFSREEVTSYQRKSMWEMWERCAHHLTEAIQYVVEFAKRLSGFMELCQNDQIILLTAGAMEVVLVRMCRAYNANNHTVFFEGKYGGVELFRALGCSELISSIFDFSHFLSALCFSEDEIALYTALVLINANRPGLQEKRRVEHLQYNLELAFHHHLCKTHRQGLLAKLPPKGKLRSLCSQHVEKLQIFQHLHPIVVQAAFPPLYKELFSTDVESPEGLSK
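Drosophila Schneider cells stably carrying a metallothionein-driven Gal4 DBD–ROR gamma fusion and a UAS-Photinus luciferase reporter were exposed to compound for 1 hr, then induced with copper sulfate (700 uM final) for 20 hr at ambient temperature before luminescence reading.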
IL-1B inflam inh = blocks inflammasome-driven IL-1 beta release. THP-1 LPS/ATP IL-1B secretion, AlphaLISA, 16 h; stronger effect = lower value. activity change, % at 57.5 µM. hit rate 4.7% among 360,000. AID 743279; in the data active = activity change below about -50%; inconclusive = mostly about -30% to -49%
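THP-1 cells pretreated 1 hr with compounds (up to 57.5 uM final), then stimulated with LPS (250 ng/mL final) plus ATP (1.25 mM final); secreted IL-1B measured by AlphaLISA after 16 hr, decreased signal indicating inhibition.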
ELG1 DNA repair = inhibitors of ELG1-dependent DNA repair in HEK293T cells. Potency, µM (highest dose often 46.1 µM), for inactives: top-dose activity change, negative = inhibition, actives largely listed as inhibitors. hit rate 2.3% among 330,000. HEK293T ELG1-luciferase reporter, luminescence, 16 h; DNA damage induced by 5-fluorouridine; note: potency is the fitted concentration of half-maximal effect; nearly all actives have a fitted effect of over 55% in size
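Step one: seed 2,000 cells per well. Step two: pin-transfer compound or DMSO alongside 5-fluorouridine. Step three: incubate 16 hr, 37 °C, 5% CO2. Step four: add ONE-Glo, wait 30 min, read luminescence.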
DT40 TDP1 CPT = growth inhibition of DT40 Tdp1-/-;hTDP1 cells with camptothecin (screen for TDP1 inhibitors); AID 686979; chicken DT40 Tdp1-/-;hTDP1 cells + 20 nM CPT, ATP luminescence, 48 h; Potency, µM (titrated, usually from 46.2 µM), for inactives: top-dose activity change, negative = growth inhibition, most hits filed as inhibitors; hit rate 12% among 420,000; note: potency is the fitted concentration of half-maximal effect; nearly all actives have a fitted effect of over 55% in size
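Chicken DT40 Tdp1-/- cells complemented with human TDP1, 400 cells/well, exposed to compounds plus 20 nM camptothecin for at least 48 h at 37 C; viability read as ATP content by CellTiter-Glo luminescence.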
TDP1 cell noCPT = qHTS for Inhibitors of human tyrosyl-DNA phosphodiesterase 1 (TDP1): qHTS in cells in absence of CPT. Potency, µM (titrated, usually from 46.2 µM), for inactives: top-dose activity change, negative = growth inhibition, usual class: inhibitors. hit rate 15% among 420,000. DT40 Tdp1-/- hTDP1 cells, no CPT, ATP luminescence, 48 h; note: potency is the fitted concentration of half-maximal effect; nearly all actives have a fitted effect of over 55% in size
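Chicken DT40 Tdp1-/- cells stably complemented with human TDP1 were seeded at 400 cells/well with DMSO in place of 20 nM camptothecin. After compound pinning, cells grew at least 48 hr at 37 °C; viability read by CellTiter-Glo luminescence.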
The depositor's hits bear a star; ? = inconclusive; · = no result shown; [ ] = another dose, or the depositor's remark. Compounds with a hit are over-represented: about 21% of the library has one in this group of screens. Unless noted, calls come from the whole dose curve; as a rule, active = well fitted curve in the direction sought with a large enough effect; inconclusive = small, poorly fitted or top-dose-only effect, or another doubt; inactive = no such curve, though single readings can be large; an effect the other way counts as inactive or inconclusive. % is set by controls: 0 for no effect and ±100 for the full control effect.

SMILES | Gal4-VP16 FLuc | RORg inh | IL-1B inflam inh | ELG1 DNA repair | DT40 TDP1 CPT | TDP1 cell noCPT
O=C(C1CCCCC1)N1CCC2CC1c1cc(N3CCCCC3)ccc12 (stereo not given) | · | · | 51.1 | · | 18.4µM* | 20.6µM*
O=C(COc1c(Br)cc(Br)c2cccnc12)N1CCCCC1 | ? | 10µM* | -6.2 | -2.1% | -23.3% | ?
C/C(=N/NS(=O)(=O)c1ccc(C)cc1C)c1c[nH]c2ccccc12 | ? | ? | -8.1 | -5.3% | ? | ?
COC(CNC(=O)c1ccc2c3c(onc13)-c1ccccc1C2=O)OC | ? | ? | -96.8* | ? | 2.91µM* | 3.26µM*
O=[N+]([O-])c1ccc(Nc2ccccc2O)c([N+](=O)[O-])c1 | · | · | 49.1 | · | ? | ?
CCOc1cc(-c2sc(Nc3ccccc3)n[n+]2-c2ccc(F)cc2)ccc1OC | -18.5% | -21.6% | -4.3 | -2.1% | -14.7% | -17.5%
Cc1cc(C)n(-c2nc(NC(C)C)nc(NC(C)(C)C)n2)n1 | · | · | · | · | 1.26µM* | 0.794µM*
CCOc1ccc(NCc2nnc(SCc3ccc(Cl)cc3)n2-c2ccccc2)cc1 | ? | 36.1% | ? | ? | ? | 29.1µM*
O=C(O)c1ccc(NC2=C/C(=N/S(=O)(=O)c3ccccc3)c3ccccc3C2=O)cc1 | 7.94µM* | 11.2µM* | -97.5* | 4.61µM* | 2.59µM* | 3.66µM*
Cc1cc2c(c(-c3ccc(Cl)cc3)c1)OC(CNC(=O)Cc1c(C)noc1C)C2 (stereo not given) | · | · | · | · | -0.4%[9.04 µM] | -17.9%
COc1ccc(C(CC(=O)N2CCCC2)c2c(OC)cc(OC)c3ccc(=O)oc23)cc1 (stereo not given) | -8.5% | -2.6% | 6.7 | 17.9% | ? | ?
COc1ccc(Cn2cc(CN3CC(N4CCN(CCN(C)C)CC4)CS3(=O)=O)nn2)cc1 (stereo not given) | · | · | 14.4 | · | -1.6% | -17.7%
COc1ccc(CCN(C)C(=O)c2cc(-c3ccccc3)nc3ccc(C)cc23)cc1OC | -12.6% | -16.5% | -23.1 | ? | ? | ?
C[C@@H]1CN([C@@H](C)CO)C(=O)CCCn2nncc2CO[C@@H]1CN(C)S(=O)(=O)c1ccc(C#N)cc1 | · | · | 18.7 | · | 8.7% | -1.3%
O=S(=O)(NCCCCNS(=O)(=O)c1cccc2cccnc12)c1cccc2cccnc12 | · | · | · | · | 3.4% | -21.8%
O=C(c1cccs1)c1c[nH]cc1-c1ccccc1 | · | · | -56.8* | · | -6.0% | -19.9%
CC(=O)c1ccc(CCCCc2ccc(C(C)=O)cc2)cc1 | · | · | 25.1 | · | ? | ?
COc1ccc(OC)c(C2C=C(c3ccc(C)c(C)c3)Nc3nnnn32)c1 (stereo not given) | 4.1% | ? | 22.3 | -9.7% | 4.61µM* | 2.31µM*
Cc1cc(Cl)ccc1OCCCC(=O)Nc1cccnc1 | ? | 18.8% | 2.8 | ? | 14.6µM* | 23.1µM*
COc1ccc(-c2csc(N(CCCN(C)C)C(=O)c3ccc(F)cc3)n2)cc1 | 0.3% | 18.4% | -20.8 | ? | -34.9% | ?
COc1ccccc1NC(=O)Cc1nc(=O)[nH]c(=O)[nH]1 | · | · | 1.0 | · | 8.8% | 0.2%
Cc1cc(Nc2sc(C(=O)c3ccc(F)cc3)c(N)c2C(=O)Nc2ccc(F)cc2)ccc1Cl | · | · | · | · | 11.6µM* | 3.66µM*
CCc1ccccc1NC(=O)Nc1ccc2c(c1)N(CC)C(=O)c1ccccc1S2 | · | · | · | · | 8.2µM* | 14.6µM*
CCCCn1c(O)c(/C=C2\C=NN=C2c2ccccc2)sc1=S | ? | ? | -85.1* | 13.6% | ? | ?
CCc1ccc(CN2CCC(n3nccc3NC(=O)C3CCCC3)CC2)cc1 | -7.4% | 29.8% | -3.7 | -12.5% | ? | ?
SMILES | Gal4-VP16 FLuc | RORg inh | IL-1B inflam inh | ELG1 DNA repair | DT40 TDP1 CPT | TDP1 cell noCPT
CCOc1ccccc1CNc1nc2nc(C)cc(C)n2n1 | · | · | · | · | ? | -23.8%
CC(C)(C)c1ccc(C(=O)Nc2ccc(S(N)(=O)=O)cc2)cc1 | -11.1% | 25.0% | -76.1* | -22.8% | ? | ?
C=CCOc1ccc(/C=C/C(=O)OCC(=O)N(C)C2CCS(=O)(=O)C2)cc1 (stereo not given) | 9.7% | -8.5% | 0.0 | -3.4% | -7.7% | 6.1%
COc1ccc(-c2ccc(SCC(=O)N3CC(=O)Nc4ccccc43)nn2)cc1 | -2.1% | 36.1% | -27.5 | 26.9% | ? | ?
O=C(c1cnccn1)N1CCC2(CC1)CCN(c1ccncc1)CC2 | -8.7% | -5.3% | · | · | -4.2% | -28.5%
Cc1ccc(C)c(C(O)c2ncc(-c3ccc4ccccc4c3)[nH]2)c1 (stereo not given) | · | · | 19.2 | · | 18.4µM* | ?
O=C(CCNS(=O)(=O)c1ccc2c(c1)CCN2C(=O)C1CC1)Nc1ccc(Cl)cc1 | · | · | · | · | 10.3µM* | 11.6µM*
C/C(=N\Nc1nc(C)cc(C)n1)c1ccc(C)o1 | 10µM* | 7.08µM* | -1.6 | -5.0% | 4.5% | 0.2%
CCc1nc2ccc(C(=O)N(C)CCCN(C)C)cn2c1N(CC)CCOC | · | · | 5.9 | · | 18.1% | 7.8%
COc1cccc(CNC(=O)c2ccc3c(c2)nc2n3CCOC2)c1OC | · | · | · | · | 5.6% | -9.7%
COC(C[C@@H]1O[C@H]1C(=O)COCc1ccccc1)OC | · | · | 14.9 | · | 16.4µM* | 20.6µM*
Cc1c(C(=O)NC(=S)Nc2ccc3c4c(cccc24)CC3)cccc1[N+](=O)[O-] | 5.01µM* | 2.24µM* | -9.9 | -9.9% | ? | ?
CCC1OC23CCCCC2C(C#N)(C(=N)O3)C1(C#N)C#N (stereo not given) | -6.6% | 3.0% | -5.2 | 7.1% | ? | 13µM*
Cc1ccc(-n2cc(CN3CCCN(C=O)CC3)c(-c3ccc(F)cc3)n2)cc1 | 7.3% | 4.3% | ? | 23.1µM* | ? | ?
COc1ccc(CCNC(=O)c2cccc(Br)c2)cc1OC | -6.0% | 40.2% | 0.0 | -13.1% | ? | -25.0%
Cc1ccccc1C(=O)NNS(=O)(=O)c1ccc(F)cc1 | · | · | -20.7 | · | 1.4% | -1.2%
Cc1ccc(Nc2c(-c3ccc(N4CCOCC4)cc3)nc3cnccn23)cc1 | 14.2% | 40.3% | -14.1 | ? | ? | ?
